These results are taken from PubChem BioAssay (Tox21).

SMILES strings stand for the structures. Values joined by “and” are separate entries in the source; they are usually repeats but may differ in a detail not shown here. Identical values can stand only once. Records with an inconclusive call do not appear. Where a call stands in place of a potency, no number is given. Unmarked numbers belong to inactive results. Active and inactive are the calls of the source. Calls come from the whole dose curve; as a rule, active = well fitted cell-killing curve with a large enough effect in the repeat runs; inconclusive = weak or mixed curves, or effect the other way; inactive = flat fitted curve, though single readings scatter.
Potency is the fitted concentration of half-maximal effect.

The assay is described as follows: qHTS RealTime-Glo MT Cell Viability Assay in HEK293 cells - 8 hour (AID 1224887). For activity change, negative = cytotoxicity: top concentration of the series differs between compounds. Note: nearly all actives have a fitted effect of over 50% in size. The conditions noted are these: RealTime-Glo luminescence; series mostly up to 76.8 µM. The source says:
U.S. Tox21 Program National Center for Advancing Translational Sciences [NCATS] NIH Chemical Genomics Center [NCGC] U.S. Environmental Protection Agency [EPA] National Institutes of Environmental Health Sciences [NIEHS] National Toxicology Program [NTP] U.S. Food and Drug Administration [FDA] Tox21 Assay Overview: Measure of cell viability is critical in the cell-base assay. Analysis of cell viability is necessary for the characterization of cell responses to cytotoxic drugs and environmental stress. A RealTime-Glo MT Cell Viability Assay to monitor cell viability in real time of continues cell culture during 40 hours of compound treatment was used to screen Tox21 10K library compounds in Hek293 cells. The RealTime-Glo MT Cell Viability Assay is a nonlytic, homogeneous, bioluminescent method to measure cell viability in real time using a simple, plate-based method. The assay involves adding NanoLuc luciferase and a cell-permeant prosubstrate to cells in culture. Viable cells reduce the proprietary prosubstrate to generate a substrate for NanoLuc luciferase. This substrate diffuses from cells into the surrounding culture medium, where it is rapidly used by the NanoLuc Enzyme to produce a luminescent signal. The signal correlates with the number of viable cells, making the assay well suited for cytotoxicity studies.
Tox21 Assay Protocol Summary: The mixture of Hek293 cell suspension and reagents were dispensed at 600cells/6 ul/well in 1536-well tissue culture treated black solid bottom plates using a Multidrop dispenser. After the assay plates were incubated at a 37 C/5% CO2 incubator for 5 hours, 23 nL of compounds dissolved in DMSO, positive and negative controls was transferred to the assay plate by a pintool work station. The plates were incubated at 37 C for 40 hours. The luminescence intensity were measured at 0h, 8h, 16h, 24h, 32h and 40h time points using ViewLux plate reader during compound treatment.
For the molecule `CCCCCCOC(=O)c1ccc(O)cc1`, the Potency was 43.7 µM (active) and 24.5 µM (active).
Take `Oc1cccc2cc3cccc(O)c3c(O)c12`: the Potency entry was “inactive”.
Still for that read-out and setting: to `COc1ccc(-c2ccc3cc(C(=O)O)ccc3c2)cc1C12CC3CC(CC(C3)C1)C2` belongs “inactive”.
Regarding `CC(NN)c1ccccc1` (stereo not given), the activity change, negative = cytotoxicity is -8.04% [at 15.8 µM].
As for `Cc1cc(O)c(Cl)c(C)c1Cl`, the Potency result was “inactive”.
Take `NC(=O)NS(=O)(=O)c1ccc(N)cc1`: the Potency result was “inactive”.
On the same count and under the same terms, for `N=C1N=C(N)c2cc3ccccc3cc21` the value was 43.6 µM (active); for `OC1(c2ccc(Cl)c(C(F)(F)F)c2)CCN(CCCC(c2ccc(F)cc2)c2ccc(F)cc2)CC1`, 19 µM (active); for `CN(C)c1ccc(SC#N)cc1`, “inactive”.
On the same count and under the same terms, for `O=C1c2ccccc2Cc2ccccc21` the value was “inactive”; for `Clc1ccc2n[nH]nc2c1`, “inactive”.
For `CCCCCCCC(=O)[O-].CCCCCCCC(=O)[O-].[Zn+2]`, the Potency entry is “inactive”.
Same read-out and setting: to `C[C@H]1[C@H]2CC[C@H]3[C@@H]4CC=C5C[C@@H](N(C)C)CC[C@]5(C)[C@H]4CC[C@]23CN1C` belongs “inactive”; to `O=C(O)c1c(Cl)cccc1Cl`, “inactive”.
On the same count and under the same terms, for `C[C@@H](NCCCc1cccc(C(F)(F)F)c1)c1cccc2ccccc12` the value was 23.9 µM (active).
With `CCCCC(CC)COP(=O)(O)OCC(CC)CCCC` (stereo not given), the Potency result was “inactive”.
Still for that read-out and setting: for `C/C=C1/C(=O)C[C@H]2[C@@H]3CCC4=CC(=O)CC[C@]4(C)[C@H]3CC[C@]12C` the value was 24.5 µM (active).
On the same count and under the same terms, for `O=C1c2c(O)ccc(Nc3ccc(CCO)cc3)c2C(=O)c2c([N+](=O)[O-])ccc(O)c21` the value was 43.6 µM (active).
The same measure, in the same setting: for `O=c1[nH]sc2ccccc12` the value was 49 µM (active); for `Nc1ccc(N)c2ccccc12`, 24.5 µM (active); for `Cc1cccc(S(=O)(=O)O)c1C`, “inactive”.
For `Oc1cccc(-c2c3nc(c(-c4cccc(O)c4)c4ccc([nH]4)c(-c4cccc(O)c4)c4nc(c(-c5cccc(O)c5)c5ccc2[nH]5)CC4)C=C3)c1`, the Potency was 23.9 µM (active).
Still for that read-out and setting: for `CC(C)(C)CC(C)(C)c1ccc(O)c(Cc2ccc(Cl)cc2Cl)c1` the value was 23.9 µM (active); for `CCCCc1oc2ccc(NS(C)(=O)=O)cc2c1C(=O)c1ccc(OCCCN(CCCC)CCCC)cc1`, 19 µM (active); for `CCOC(=O)O[C@H](C)OC(=O)c1ccc2c(c1)cc(C(=O)NC1CCN(C(C)C)CC1)n2Cc1cc(-c2ccc(Cl)s2)on1`, 11.5 µM (active).
On the same count and under the same terms, to `CC(C)(C)C(=O)OCOC(=O)[C@@H]1N2C(=O)[C@@H](NC(=O)[C@H](N)c3ccccc3)[C@H]2SC1(C)C` belongs “inactive”; to `CC1=NC(C)OC1C` (stereo not given), “inactive”.
Same read-out and setting: to `CN(C)[C@@H]1C(=O)C(C(N)=O)=C(O)[C@@]2(O)C(=O)C3=C(O)c4c(O)ccc(Cl)c4[C@@H](O)[C@H]3C[C@@H]12` belongs “inactive”; to `Oc1ccc(N=Nc2ccccc2)cc1`, 19.8 µM (active).
For the molecule `[Cl][Bi]([Cl])([c]1ccccc1)([c]1ccccc1)[c]1ccccc1`, the Potency is 21.7 µM (active).
The same measure, in the same setting: for `C=C(C)C(=O)OCC[N+](C)(C)C` the value was “inactive”.
On the same count and under the same terms, for `O=C(Nc1cccc([N+](=O)[O-])c1)c1cc2ccccc2cc1O` the value was “inactive”.
For the molecule `CCCCCCCCNC(C)C(O)c1ccc(SC(C)C)cc1` (stereo not given), the Potency was 10.7 µM (active).
On the same count and under the same terms, to `COc1cc(-c2ccc(N=C=O)c(OC)c2)ccc1N=C=O` belongs “inactive”; to `CCCN(CCC)C(=O)C(CCC(=O)OCCCN1CCN(CCOC(=O)Cc2c(C)n(C(=O)c3ccc(Cl)cc3)c3ccc(OC)cc23)CC1)NC(=O)c1ccccc1` (stereo not given), 23.9 µM (active); to `O=[N+]([O-])c1cc(Cl)c(Cl)c(Cl)c1Cl`, “inactive”.
On the same count and under the same terms, for `CC(C)(C)c1ccc(C(=O)O)cc1` the value was “inactive”.
Same read-out and setting: to `CCOC(=O)/C=C(C)/C=C/C=C(C)/C=C/c1c(C)cc(OC)c(C)c1C` belongs “inactive”.
Turning to `S=c1[nH]c2ccccc2s1`, the Potency entry is “inactive”.
Same read-out and setting: for `COC(=O)C1=C(C)NC(C)=C(C(=O)OCCc2ccc(N3CCN(C(c4ccccc4)c4ccccc4)CC3)cc2)C1c1cccc([N+](=O)[O-])c1` (stereo not given) the value was “inactive”.
